Measurements: PubChem BioAssay (NCI)
The panel holds about 83,000 compounds, 20% with a hit somewhere; the sample as a whole holds those more often.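 A percent growth of 40 corresponds to 60% growth inhibition; 0 means no net growth; -100 means all cells died. Active threshold: below 10.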 A number with no mark means an inactive call. The source made the active and inactive calls.

Key:
Assay in all cases: NCI-60 one-dose screen, 48 h (100 = growth as untreated, 0 = no growth, -100 = all killed)
Settings in all cases: 10 µM unless noted
DU-145 prostate = test system: DU-145 prostate
K-562 leukemia = test system: K-562 leukemia
MALME-3M melanoma = test system: MALME-3M melanoma
MDA-MB-231 breast = test system: MDA-MB-231 breast
RXF 393 renal = test system: RXF 393 renal
SF-268 CNS = test system: SF-268 CNS
SF-295 CNS = test system: SF-295 CNS
SF-539 CNS = test system: SF-539 CNS
UACC-257 melanoma = test system: UACC-257 melanoma
M14 melanoma = test system: M14 melanoma

Row | Structure (SMILES) | growth (DU-145 prostate) | growth (K-562 leukemia) | growth (MALME-3M melanoma) | growth (MDA-MB-231 breast) | growth (RXF 393 renal) | growth (SF-268 CNS) | growth (SF-295 CNS) | growth (SF-539 CNS) | growth (UACC-257 melanoma) | growth (M14 melanoma)
1 | Oc1cncc(-c2ccc3ncnc(N4CCc5cc(F)c(Cl)cc54)c3c2)c1 | 49% | 65% | 70.8% | 46.5% | 46.4% | 45.1% | 57.6% | 56% | 90.9% | 78%
2 | CN1CCc2c(sc3ncnc(N/N=C/c4cccc(Cl)c4Cl)c23)C1 | -5.42% (active) | -7.35% (active) | 87.5% | -43.4% (active) | 27.3% | 43.1% | -72.5% (active) | -91.8% (active) | 76.5% | 64.5%
3 | COc1cc(/C=C/C(=O)c2cnn(-c3cc(=O)[nH]c4ccc(C)cc34)c2C)cc(OC)c1OC | -54.6% (active) | 0.896% (active) | -19.5% (active) | -2.3% (active) | -76.9% (active) | 6.69% (active) | 12.7% | -29% (active) | 5.74% (active) | -51.2% (active)
4 | CC1=C(C(=O)OCc2ccccc2)C(c2cccc3ccccc23)n2c(nc3ccccc32)N1 (stereo not given) | 28.9% | 11.7% | 16.8% | 37.9% | 0.534% (active) | 44.9% | 10.5% | 11.8% | 40.7% | 23.9%
5 | Clc1ccc(-c2nc3c4c(-c5ccccc5)c(-c5ccccc5)n(Cc5ccccc5)c4ncn3n2)cc1 | 22.7% | 4.9% (active) | 4.59% (active) | 0.484% (active) | -11.3% (active) | 20.4% | -14.1% (active) | 7.91% (active) | 3.18% (active) | 15.4%
6 | Nc1nn2c(-c3cc4cc(Br)ccc4oc3=O)ccnc2c1N=Nc1ccc(Br)cc1 | 36.8% | 32.4% | 52.1% | -43.8% (active) | -31.4% (active) | 26.9% | -37% (active) | -71.4% (active) | 87.8% | 42.4%
7 | COc1cc(C2CC(c3ccc(C(F)(F)F)cc3)=Nc3c(N)nc(N)nc3N2)ccc1Oc1nc(Nc2ccc(F)cc2)nc(N(C)C)n1 (stereo not given) | 59.9% | 7.52% (active) | 65.3% | 29.5% | 3.99% (active) | 53.3% | 36.6% | 51.4% | 50.3% | 28.2%
8 | COc1ccc(N=Nc2c(N)nn3c(-c4ccc(F)cc4)ccnc23)cc1 | 79.9% | 71.9% | 40.4% | 77.2% | 106% | 83.5% | 87.7% | 67.5% | 81.8% | 51.3%
9 | O=C(N/N=C/c1ccc(Cl)cc1)c1ccc(OCc2nc3ccc(Cl)cc3[nH]2)cc1 | -36.1% (active) | 14.6% | 37.5% | 6.26% (active) | -10% (active) | 82.1% | 13.8% | 67.6% | 24.8% | -14.1% (active)
10 | CC[C@]12C=CCN3CC[C@@]4(c5ccc(OC)cc5N(C)[C@H]4[C@@](O)(C(=O)OC)[C@@H]1OC(=O)CCC[P+](c1ccc(OC)cc1)(c1ccc(OC)cc1)c1ccc(OC)cc1)[C@@H]32 | -75.4% (active) | -1.75% (active) | -97.8% (active) | -97% (active) | -92.6% (active) | -34.3% (active) | -93.7% (active) | -98.9% (active) | -93.5% (active) | -88.4% (active)
11 | Cc1ccc(C2CC(c3ccc(NC(=S)Nc4ccccc4)cc3)=NN2c2ccc(S(N)(=O)=O)cc2)cc1 (stereo not given) | 19.7% | 22.7% | -0.146% (active) | 15.2% | -16.1% (active) | 15.6% | 8.39% (active) | 10.3% | 36.6% | 19%
12 | O=C(NN1C(=O)/C(=C/C=C/c2ccc([N+](=O)[O-])o2)SC1=S)c1ccc([N+](=O)[O-])cc1 | -100% (active) | 4.2% (active) | -91.3% (active) | -99.7% (active) | -88.6% (active) | -82.3% (active) | -97.5% (active) | -100% (active) | -82.2% (active) | -82.5% (active)
13 | CCCCN1C(=O)/C(=C\C(=O)c2cc3ccccc3oc2=O)c2ccccc21 | 85.8% | -36.9% (active) | 69% | 48.2% | 60.1% | 87.5% | 101% | 80.2% | 105% | 53.5%
14 | Cc1ccc2nc(COc3ccc(C(=O)NNC(=O)Nc4ccc(Cl)c(C(F)(F)F)c4)cc3)[nH]c2c1 | 59.3% | 20.8% | -48.5% (active) | 3.89% (active) | 50.2% | 40.1% | 63% | -10.6% (active) | -17.4% (active) | 27.7%
15 | O=c1ccc(Cn2c(C(F)(F)F)cc3c(Cl)ncnc32)c[nH]1 | 86.3% | 3.37% (active) | 91.4% | 52.6% | 86.5% | -22.9% (active) | 97.6% | 87.4% | 24% | -51.5% (active)
16 | O=C(/C=C1\C(=O)N(Cc2ccccc2)c2ccccc21)c1cc2ccccc2oc1=O | 104% | 1.52% (active) | 68.9% | 81% | 86.1% | 95.6% | 104% | 98.9% | 107% | 85.1%
17 | Nc1cc(-c2c[nH]c3ccc(F)cc23)nc2cc(-c3c[nH]c4ccccc34)nn12 | 26.9% | 5.2% (active) | -28% (active) | -65.5% (active) | 36.5% | 35.4% | -66% (active) | -74.8% (active) | -63.3% (active) | -23.1% (active)
18 | COc1cc(C2CC(c3ccc(S(=O)(=O)NCCNc4nc(N(C)C)nc(N5CCOCC5)n4)cc3)=Nc3c(N)nc(N)nc3N2)cc(OC)c1OC (stereo not given) | 109% | 92.5% | 92.6% | 80.8% | 85.7% | 89.6% | 94.4% | 96.8% | 99.8% | 101%
19 | N#CC1=C(c2cccs2)Nc2c(c(-c3ccccc3)nn2-c2ccccc2)C12C(=O)Nc1ccccc12 (stereo not given) | 33.5% | 9.66% (active) | 26.9% | 34.2% | -13.4% (active) | 54.3% | 40.3% | -45.2% (active) | 88% | 14.6%
20 | CC(=O)Nc1ccc(S(=O)(=O)Nc2ccc(-c3ccc4c(c3)NC(=O)/C4=C\c3ccc[nH]3)cc2)cc1 | 93.4% | 64.8% | 92.5% | 88.7% | 107% | 112% | 94.9% | 84% | 102% | 100%
21 | CN(C)c1ccc(/C=C/c2n(Cc3ccc4ccccc4c3)c3ccccc3[n+]2Cc2ccc3ccccc3c2)cc1 | -43.3% (active) | 2.08% (active) | -68% (active) | -80.3% (active) | -74.4% (active) | -59.1% (active) | -98.9% (active) | -95.3% (active) | -74.3% (active) | -69.2% (active)
22 | Cc1cn(-c2cc(NC(=O)c3ccc(C)c(-n4cc(-c5cnc6cccnn56)nn4)c3)cc(C(F)(F)F)c2)cn1 | 105% | 4.65% (active) | -12.3% (active) | 24.7% | 98.1% | 112% | 93.8% | 77.7% | 22.4% | 21.5%
23 | N#CC1=C(c2ccco2)Nc2c(c(-c3ccccc3)nn2-c2ccccc2)C12C(=O)Nc1ccc(Br)cc12 (stereo not given) | 70.5% | 21.2% | 90.7% | 33.2% | 70.2% | 49.1% | 72.5% | -33% (active) | 73.1% | 42%
24 | CN1C(=O)/C(=C\C(=O)c2cc3ccccc3oc2=O)c2ccccc21 | 71.1% | 25.6% | 43.2% | 58.7% | 30.5% | 77.4% | 97.3% | 54% | 91.9% | 58.7%
25 | O=C1Nc2ccc(F)cc2/C1=C/C(=O)c1cc2ccccc2oc1=O | 111% | 33.9% | 71.2% | 91.8% | 83.4% | 106% | 108% | 105% | 96.3% | 89.1%
